In PubChem BioAssay (NCATS):
Values without a mark were called inactive. Results filed as inconclusive are left out. Activity calls are given as the source filed them. Unless noted, calls come from the whole dose curve; as a rule, active = well fitted curve in the direction sought with a large enough effect; inconclusive = small, poorly fitted or top-dose-only effect, or another doubt; inactive = no such curve, though single readings can be large; an effect the other way counts as inactive or inconclusive.

Biological target: Cytochrome P450 2D6 (Homo sapiens) (UniProt P10635)
Assay: qHTS Assay for Inhibitors and Substrates of Cytochrome P450 2D6 (AID 891); note: nearly all actives have a fitted effect of over 60% in size; note: potency is the fitted concentration of half-maximal effect;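 for activity change, negative = inhibition: luciferin methyl ether substrate demethylated by CYP2D6 with NADPH regeneration; % is set by controls: 0 for no effect and ±100 for the full control effect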
Settings: recombinant CYP2D6, luciferin-ME EGE luminescence; series mostly up to 57.1 µM; activity change, negative = inhibition: at the top concentration
Procedure, shortened: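 Human CYP2D6 (5 nM) with 30 uM Luciferin-ME EGE (at Km) in 100 mM KPO4, compound preincubated 10 min, then NADPH regeneration system for 60 min at room temperature. Luciferin read by luminescence; normalized to 1.43 uM quinidine.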

Chain of Cytochrome P450 2D6 (Homo sapiens) (P10635 whole entry, looked up): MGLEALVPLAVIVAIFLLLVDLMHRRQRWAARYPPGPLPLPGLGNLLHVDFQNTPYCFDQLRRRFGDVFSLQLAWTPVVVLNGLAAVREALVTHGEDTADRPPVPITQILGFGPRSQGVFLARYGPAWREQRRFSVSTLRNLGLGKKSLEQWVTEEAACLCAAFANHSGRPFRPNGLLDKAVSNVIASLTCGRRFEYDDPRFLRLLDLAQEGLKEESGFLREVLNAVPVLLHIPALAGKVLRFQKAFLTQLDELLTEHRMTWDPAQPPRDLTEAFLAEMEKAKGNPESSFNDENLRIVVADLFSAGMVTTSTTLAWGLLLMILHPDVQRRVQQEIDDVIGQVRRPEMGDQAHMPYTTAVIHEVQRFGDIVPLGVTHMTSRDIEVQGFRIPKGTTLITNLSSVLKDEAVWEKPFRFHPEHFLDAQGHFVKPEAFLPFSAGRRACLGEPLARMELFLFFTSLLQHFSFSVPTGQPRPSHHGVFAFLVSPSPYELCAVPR

| SMILES | Potency | activity change, negative = inhibition |
| --- | --- | --- |
| COc1ccc2[nH]cc(CCNc3ncncc3-c3ccccc3C(F)(F)F)c2c1 | 2000 nM (active) | – |
| COc1ccccc1CNc1ncncc1-c1ccccc1C(F)(F)F | 2000 nM (active) | – |
| O=c1cc(-c2ccc(O)c(O)c2)oc2cc(O[C@@H]3O[C@@H](CO)[C@@H](O)[C@@H](O)[C@H]3O)cc(O)c12 | – | 4.23% (inactive) |

Biological target: Cytochrome P450 2C19 (Homo sapiens) (UniProt P33261)
Assay: qHTS Assay for Inhibitors and Substrates of Cytochrome P450 2C19 (AID 899); note: nearly all actives have a fitted effect of over 60% in size; note: potency is the fitted concentration of half-maximal effect; for activity, negative = inhibition: % is set by controls: 0 for no effect and ±100 for the full control effect
Settings: recombinant CYP2C19, luciferin-H EGE luminescence; series mostly up to 57.1 µM; activity, negative = inhibition: at the top concentration
Procedure, shortened: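 5 nM human CYP2C19 with 10uM Luciferin-H EGE (at KM) in 50mM KPO4, compound preincubated 10 min at 37C, then NADPH regeneration for 60 min at 37C. Luciferin read by luminescence after detection reagent; normalized to 57uM ketoconazole as full inhibition.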

Chain of Cytochrome P450 2C19 (Homo sapiens) (P33261 whole entry, looked up): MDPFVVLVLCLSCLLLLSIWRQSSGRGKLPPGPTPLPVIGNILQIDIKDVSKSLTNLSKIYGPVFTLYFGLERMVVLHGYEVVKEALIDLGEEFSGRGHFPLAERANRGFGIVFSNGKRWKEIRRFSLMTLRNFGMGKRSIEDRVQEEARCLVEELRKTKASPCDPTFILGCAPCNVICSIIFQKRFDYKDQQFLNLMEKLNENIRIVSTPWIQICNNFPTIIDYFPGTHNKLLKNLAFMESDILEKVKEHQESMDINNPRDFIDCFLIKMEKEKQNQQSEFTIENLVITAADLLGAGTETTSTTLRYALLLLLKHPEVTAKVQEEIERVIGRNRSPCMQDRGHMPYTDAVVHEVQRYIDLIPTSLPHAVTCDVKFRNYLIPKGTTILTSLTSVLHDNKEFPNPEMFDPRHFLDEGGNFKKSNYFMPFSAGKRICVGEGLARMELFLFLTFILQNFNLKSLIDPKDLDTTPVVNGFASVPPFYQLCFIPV

| SMILES | Potency | activity, negative = inhibition |
| --- | --- | --- |
| COc1ccc2[nH]cc(CCNc3ncncc3-c3ccccc3C(F)(F)F)c2c1 | 251 nM (active) | – |
| COc1cccc(Cn2c(=O)cnc3cnc(N(C)C)nc32)c1 | 2510 nM (active) | – |
| CNc1ncncc1-c1ccccc1CN(C)C | – | 24.4% (inactive) |
| COc1ccccc1CNc1ncncc1-c1ccccc1C(F)(F)F | 1580 nM (active) | – |
| O=c1cc(-c2ccc(O)c(O)c2)oc2cc(O[C@@H]3O[C@@H](CO)[C@@H](O)[C@@H](O)[C@H]3O)cc(O)c12 | – | -8.61% (inactive) |

Tested on: not listed separately
Assay: qHTS Assay for Identification of Small Molecule Agonists for Hypoxia Response Element Signaling Pathway (AID 914; active = well fitted activation curve with a large enough effect in the signal ratio, with a control signal flat, not every such curve was filed as active; the % refers to the signal ratio; note: % of control where 0% means no effect)
Settings: ME-180 (cervical carcinoma) HRE-bla reporter, beta-lactamase ratio, CoCl2, 17 h; activation: stronger effect = higher value
Procedure, shortened: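 Read-out: CCF4 FRET ratio of 460nm to 530nm emission (excitation 405nm) after 2.5 hours at room temperature, taken from HRE-bla ME-180 cells that had been exposed to compound and EC50 CoCl2 for 17 hours.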

| SMILES | activation [%] |
| --- | --- |
| CN(C)C(=O)c1ccc(-c2ccc3ncnc(Nc4ccc(F)cc4)c3c2)cc1 | 7.84 |
| CN(C)c1nc(-c2cccc(NS(C)(=O)=O)c2)nc2ccccc12 | 22.5 |
| COc1ncc2nc(-c3cccs3)c(=O)n(CCC#N)c2n1 | 25.6 |
| COc1ccccc1-c1nccc(N2CCN(C)CC2)n1 | 26.2 |
| c1ccc2c(NCCN3CCOCC3)nc(-c3ccoc3)nc2c1 | -2.73 |

Tested on: not listed separately
Assay: MultiTox-Fluor Cytotoxicity Assay - LYMP1-001 - Dead Cells (AID 946)
Settings: LYMP1-001 lymphoblastoid cells, dead-cell protease fluorescence; series mostly up to 92.2 µM; cytotoxicity (dead cells): at the top concentration
Procedure, shortened: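 LYMP1-001 lymphoblastoid cells (2500/well) treated 16 h at 37 C. Dead-cell protease cleavage of bis-AAF-R110 read at Ex/Em 485/520. Normalized to DMSO and 15 uM tetraoctylammonium bromide; AC50 from Hill fits.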

| SMILES | cytotoxicity (dead cells) | Potency |
| --- | --- | --- |
| C=CCc1ccc(OC)c(OC)c1 | 10.2% (inactive) | – |
| C=C(C)C1CC=C(C)C(O)C1 (stereo unspecified) | 7.19% (inactive) | – |
| CC1=C2[C@H](/C=C(\C)C(=O)O)CC[C@@H](C)[C@H]2CC1 | 5.06% (inactive) | – |
| CCCCCCCCCCCC(=O)O | – | inactive |

Tested on: not listed separately
Assay: MultiTox-Fluor Cytotoxicity Assay - LYMP1-001 - Live Cells (AID 947);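 note: 0% = DMSO only and full inhibition = tetraoctylammonium bromide control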
Settings: LYMP1-001 lymphoblastoid cells, live-cell protease fluorescence viability; series mostly up to 92.2 µM; activity change, negative = cytotoxicity: at the top concentration

| SMILES | activity change, negative = cytotoxicity | Potency |
| --- | --- | --- |
| C=CCc1ccc(OC)c(OC)c1 | 13.3% (inactive) | – |
| C=C(C)C1CC=C(C)C(O)C1 (stereo unspecified) | 6.05% (inactive) | – |
| CC1=C2[C@H](/C=C(\C)C(=O)O)CC[C@@H](C)[C@H]2CC1 | -0.17% (inactive) | – |
| CCCCCCCCCCCC(=O)O | – | inactive |

Tested on: not listed separately
Assay: Cell Viability - LYMP1-002 - Assay at 16 hr (AID 948);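 note: 0% = DMSO alone and full effect = 92 µM tetraoctylammonium bromide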
Settings: LYMP1-002 lymphoblastoid cell viability; series mostly up to 92.2 µM; activity change, negative = cytotoxicity: at the top concentration
Procedure, shortened: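 Seed 2500 LYMP1-002 cells per well in complete medium and hold 5 hr at 37 C. Add compound across a concentration series and incubate 16 hr at 37 C. Add CellTiter-Glo, wait 30 min at room temperature, read luminescence.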

| SMILES | activity change, negative = cytotoxicity | Potency |
| --- | --- | --- |
| C=CCc1ccc(OC)c(OC)c1 | -2.31% (inactive) | – |
| C=C(C)C1CC=C(C)C(O)C1 (stereo unspecified) | -0.812% (inactive) | – |
| CC1=C2[C@H](/C=C(\C)C(=O)O)CC[C@@H](C)[C@H]2CC1 | -3.84% (inactive) | – |
| CCCCCCCCCCCC(=O)O | – | inactive |

Tested on: not listed separately
Assay: MultiTox-Fluor Cytotoxicity Assay - LYMP1-002 - Live Cells (AID 955); note: % is set by controls: 0 for no effect and ±100 for the full control effect
Settings: LYMP1-002 lymphoblastoid live-cell protease fluorescence viability; series mostly up to 46.1 µM; viability change, negative = cytotoxic: at the top concentration
Procedure, shortened: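 Read-out is live-cell protease activity (cell-permeant GF-AFC substrate, fluorescence Ex/Em=405/510), where a decrease indicates acute toxicity. Human lymphoblastoid cells were treated 16 hours at 37 C in a concentration series, and AC50 values came from standard Hill modelling.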

| SMILES | viability change, negative = cytotoxic | Potency |
| --- | --- | --- |
| C=CCc1ccc(OC)c(OC)c1 | 13.7% (inactive) | – |
| C=C(C)C1CC=C(C)C(O)C1 (stereo unspecified) | 1.7% (inactive) | – |
| CC1=C2[C@H](/C=C(\C)C(=O)O)CC[C@@H](C)[C@H]2CC1 | 7.45% (inactive) | – |
| CCCCCCCCCCCC(=O)O | – | inactive |

Tested on: not listed separately
Assay: MultiTox-Fluor Cytotoxicity Assay - LYMP1-002 - Dead Cells (AID 960); note: nearly all actives have a fitted effect of over 60% in size
Settings: LYMP1-002 lymphoblastoid cells, dead-cell protease fluorescence; series mostly up to 46.1 µM; cytotoxicity (dead cells): at the top concentration
Procedure, shortened: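 LYMP1-002 cells 2500/well; 5 hr 37 C pre-incubation; compound 16 hr 37 C; MultiTox-Fluor reagent 60 min RT; dead-cell fluor Ex/Em 485/520. Norm. to DMSO (0%) vs 15 uM tetraoctylammonium bromide (100%); Hill AC50.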

| SMILES | cytotoxicity (dead cells) | Potency |
| --- | --- | --- |
| C=CCc1ccc(OC)c(OC)c1 | 15.8% (inactive) | – |
| C=C(C)C1CC=C(C)C(O)C1 (stereo unspecified) | 13.3% (inactive) | – |
| CC1=C2[C@H](/C=C(\C)C(=O)O)CC[C@@H](C)[C@H]2CC1 | 21.3% (inactive) | – |
| CCCCCCCCCCCC(=O)O | – | inactive |

Tested on: not listed separately
Assay: MultiTox-Fluor Cytotoxicity Assay - LYMP1-003 - Dead Cells (AID 961); note: nearly all actives have a fitted effect of over 70% in size
Settings: LYMP1-003 lymphoblastoid cells, dead-cell protease fluorescence; series mostly up to 92.2 µM; cytotoxicity (dead cells): at the top concentration
Procedure, shortened: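 LYMP1-003 human lymphoblastoid cells (2500/well) exposed to compound 16 h at 37 C in complete medium; dead-cell protease read with bis-AAF-R110 fluorescence (Ex/Em 485/520) after 60 min at room temperature. Normalized to DMSO and 15 uM tetraoctylammonium bromide; AC50 from Hill fit.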

| SMILES | cytotoxicity (dead cells) |
| --- | --- |
| C=CCc1ccc(OC)c(OC)c1 | -16.5% (inactive) |
| C=C(C)C1CC=C(C)C(O)C1 (stereo unspecified) | -9.78% (inactive) |
| CC1=C2[C@H](/C=C(\C)C(=O)O)CC[C@@H](C)[C@H]2CC1 | 4.08% (inactive) |
